In all, about 310,000 compounds went through this assay and about 14,000 (4.5%) showed an effect of 50% or more. Effects have a minus sign here. Shown is part of a subset that was picked to be rich in strong results.
The compounds below were run against human ether-à-go-go-related gene (hERG) potassium channel (human, UniProt Q12809) (assay: primary screen, population patch clamp on CHO cells stably expressing hERG; higher = less effect of the substance).
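Note: peak tail current of the secondary pulse compared with the same well before compound.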

Chain of human ether-à-go-go-related gene (hERG) potassium channel (Q12809 whole entry, looked up): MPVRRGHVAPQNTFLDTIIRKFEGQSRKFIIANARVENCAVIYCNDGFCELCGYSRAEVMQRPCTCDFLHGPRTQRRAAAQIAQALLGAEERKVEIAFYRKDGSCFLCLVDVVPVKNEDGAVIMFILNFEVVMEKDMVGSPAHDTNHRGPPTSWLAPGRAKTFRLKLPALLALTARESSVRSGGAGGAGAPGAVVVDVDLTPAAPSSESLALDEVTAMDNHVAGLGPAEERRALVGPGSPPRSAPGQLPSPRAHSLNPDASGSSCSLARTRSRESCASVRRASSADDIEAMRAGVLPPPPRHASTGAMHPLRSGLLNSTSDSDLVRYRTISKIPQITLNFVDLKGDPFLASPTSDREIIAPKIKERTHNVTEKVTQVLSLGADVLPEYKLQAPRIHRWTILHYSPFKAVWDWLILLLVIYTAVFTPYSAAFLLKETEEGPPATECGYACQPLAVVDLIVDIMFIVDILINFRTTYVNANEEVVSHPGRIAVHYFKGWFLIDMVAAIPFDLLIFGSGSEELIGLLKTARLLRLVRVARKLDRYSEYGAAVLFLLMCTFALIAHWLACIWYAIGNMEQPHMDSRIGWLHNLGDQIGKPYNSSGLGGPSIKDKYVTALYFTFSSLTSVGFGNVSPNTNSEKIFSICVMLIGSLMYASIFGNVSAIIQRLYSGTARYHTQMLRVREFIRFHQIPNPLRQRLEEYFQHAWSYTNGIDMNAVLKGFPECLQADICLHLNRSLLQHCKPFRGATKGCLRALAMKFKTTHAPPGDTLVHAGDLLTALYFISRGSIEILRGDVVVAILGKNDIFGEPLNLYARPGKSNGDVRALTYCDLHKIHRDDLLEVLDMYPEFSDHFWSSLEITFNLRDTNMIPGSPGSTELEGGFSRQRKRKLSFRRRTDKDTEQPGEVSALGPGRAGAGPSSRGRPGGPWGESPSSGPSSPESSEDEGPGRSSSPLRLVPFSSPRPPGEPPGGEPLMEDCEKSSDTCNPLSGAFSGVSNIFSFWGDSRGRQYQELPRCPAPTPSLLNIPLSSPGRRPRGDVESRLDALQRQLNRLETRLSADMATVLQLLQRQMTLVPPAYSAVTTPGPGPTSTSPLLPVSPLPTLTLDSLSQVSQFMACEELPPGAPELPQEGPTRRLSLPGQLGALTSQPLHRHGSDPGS

Row | Structure (SMILES) | hERG current change (%, negative = inhibition) at 10uM
1 | N#Cc1cc([N+](=O)[O-])ccc1NCCc1ccccn1 | -18.4%
2 | Cc1ccc(OCC(=O)N2CCN(Cc3cccnc3)CC2)cc1.O=C(O)C(=O)O | 17.7%
3 | Cc1ccc(-c2csc(N3CCN(c4cc5c(cc4Cl)nc(-c4ccncc4)n5CCN4CCCCC4)CC3)n2)cc1 | 10.5%
4 | Cc1ccccc1NC(=O)c1cccc(S(=O)(=O)Oc2ccc([N+](=O)[O-])cc2)c1 | -24.5%
5 | Cc1ccc(Cn2c(Sc3nccc(C)n3)nc3c2c(=O)[nH]c(=O)n3C)cc1 | -8.13%
6 | O=C1CCC(C(=O)N2CCC(CO)(Cc3ccc(Cl)cc3)CC2)=NN1 | -32.5%
7 | CCc1nnc(NC(=O)C(=O)NCCOC(=O)c2ccccc2Cl)s1 | 5.68%
8 | O=C(Nc1ccccc1C(=O)O)c1ccccc1 | 8.69%
9 | CCOc1ccc(CCNC(=O)CSc2cc(=O)n(C)c3ccc(Cl)cc23)cc1OCC | -21.4%
10 | COc1ccc(CCNCc2ccccn2)cc1OC | 0.278%
11 | O=C(NCc1ccccc1)c1ccc(Oc2ccc(C(=O)NCc3ccccc3)cc2)cc1 | -3.44%
12 | Cc1ccc(NC(=O)COC(=O)c2ccc(Cl)nc2)cc1S(=O)(=O)N1CCCCC1 | 15.2%
13 | COc1cccc(-c2cc(C(=O)Nc3ccccc3)c3ccccc3n2)c1 | 8.07%
14 | COC(=O)c1cc(C)sc1NC(=O)CN1CCN(C(=O)c2ccco2)CC1 | -30%
15 | Cc1ccc(C)c(NC(=O)C2CCC(C)(C(=O)O)C2(C)C)c1 (centres unmarked) | -18.4%
16 | Cc1ccc(-n2c3nc(=O)[nH]c(=O)c-3cc3cc([N+](=O)[O-])ccc32)cc1 | -57.6%
17 | C/C=C/c1ccc(OCCCCN2CCC(C)CC2)c(OC)c1 | -68.1%
18 | CCN(CC)CCn1c(=N)n(CC(O)COc2cccc(C)c2)c2ccccc21.Cl (centres unmarked) | -65.2%
19 | COc1cc(/C=N/NC(=O)c2cc(-c3ccccc3)nc3ccccc23)ccc1O | 6.54%
20 | COc1cccc(CC2(CO)CCN(C(=O)NCCc3ccccc3)CC2)c1 | 0.136%
21 | NC(=O)CCCSc1nc2ccccc2[nH]1 | 13.3%

Row | Structure (SMILES) | hERG current change (%, negative = inhibition) at 10uM
22 | Cc1nnc(NC(=O)CSc2ccc(-c3ccco3)nn2)s1 | 9.75%
23 | Cc1ccc(N2CC(C(=O)NCc3n[nH]c(=O)c4ccccc34)CC2=O)cc1 (centres unmarked) | -23.8%
24 | CCN(CC(=O)NCc1ccc(Cl)cc1)C(=O)CCOc1ccccc1C | -71%
25 | OCCC1CN(C/C=C/c2ccco2)CCN1Cc1ccccc1 (centres unmarked) | -8.57%
26 | CCCCNc1c(-c2ccc(OC)c(SC3CCCCC3)c2)nc2cc(C)ccn12.O=C(O)C(F)(F)F | 12.6%
27 | Cc1ccc(OCC(=O)NCCc2c[nH]c3ccccc23)cc1 | 17.1%
28 | CCOC(=O)c1oc2ccc(OC)cc2c1NC(=O)CN1CCN(C)CC1.Cl | -5.54%
29 | CCC1CCC(N2CCN(c3ccccc3F)CC2)CC1 (centres unmarked) | -22.2%
30 | CCOC(=O)Nc1ccccc1C(=O)Nc1cc(C)cc(C)c1 | 28.9%
31 | O=C(NC1CC1)C1=C[C@@H](c2ccccc2)C[C@@H](OCc2ccc(CO)cc2)O1 | -38.3%
32 | O=C(NCC(=O)N1CCN(Cc2ccccc2)CC1)c1ccc(Br)cc1 | -53.5%
33 | Cc1c(C(=O)Nc2ccccc2)sc2nc(-c3ccccc3)cn12 | -4.89%
34 | CSc1ccc(C(=O)N2CCC(CCC(=O)NC3CC3)CC2)cc1 | -30.8%
35 | CCOC(=O)CSc1nc2c(c(=O)n1-c1ccc(OC)cc1)SCC2 | -9.55%
36 | CCCCc1nc(N2CCNCC2)c(C#N)c2c1CSC(C)(C)C2 | -64.7%
37 | Cc1cc(C(=O)NC2CC(C)(C)Cc3c2cnn3-c2ccccc2)n[nH]1 (centres unmarked) | -19.2%
38 | CCOC(=O)CN(C)Cc1cn[nH]c1-c1ccc2cc(OC)ccc2c1 | -5.34%
39 | COc1ccc(C(C)=O)cc1COC(=O)c1ccc(C)c(S(=O)(=O)N2CCOCC2)c1 | -19.8%
40 | Cc1cccc(NC(=O)CSCC(=O)Nc2cc(S(=O)(=O)N3CCOCC3)ccc2OC(C)C)c1 | -87.2%
41 | Cc1cc(NC(=O)Cn2c(=O)n(CCCCC(=O)NC3CCN(Cc4ccccc4)CC3)c(=O)c3ccccc32)n[nH]1 | 26.5%
42 | COc1cccc(CN2CCC(C(=O)N3CCC(C)CC3)CC2)c1.O=C(O)C(=O)O | -11%

Row | Structure (SMILES) | hERG current change (%, negative = inhibition) at 10uM
43 | COc1cc(CNCCc2ccccc2)cc(Cl)c1OCc1ccccc1.Cl | -18.7%
44 | O=C(CSc1nc(C2CC2)nc2sc3c(c12)CCCC3)NCc1ccco1 | -6.99%
45 | CCCn1c(NC(=O)c2ccc(C)cc2)nc2ccccc21 | -22.8%
46 | O=C(NCc1cccnc1)/C(=C/c1ccc(-c2cccc(C(F)(F)F)c2)o1)NC(=O)c1ccccc1 | -74.1%
47 | COc1ccc(N2CC(C(=O)Nc3ccc4c(c3)OCCO4)CC2=O)cc1 (centres unmarked) | 4.94%
48 | CC1=C(C(=O)OCc2ccccc2)C(c2ccc(C)o2)C2=C(CCCC2=O)N1 (centres unmarked) | -23.7%
49 | O=C1Nc2ccc(Br)cc2C12NNc1ccccc1O2 (centres unmarked) | 23.9%
50 | COC(=O)c1cc(OC)c(OC)cc1NC(=S)N1CCN(Cc2ccccc2)CC1 | 6.28%
51 | CCOC(=O)C1(Cc2cccc(OC)c2)CCN(Cc2ccc(C)s2)CC1 | -67.1%
52 | C=CCN(C(=O)CCC(=O)Nc1cc(C)on1)C(C(=O)NC1CCCC1)c1ccc(CC)cc1 (centres unmarked) | -17.5%
53 | COc1ccc2nc(NC(=S)NC(=O)c3ccco3)sc2c1 | 25.2%
54 | Cc1c(C)c2ccc(OCC(=O)NCCCn3ccnc3)cc2oc1=O | 14%
55 | O=C(NCC(=O)N(CCc1ccccc1)C(C(=O)NC1CCCCC1)c1ccncc1)c1ccco1 (centres unmarked) | -54.6%
56 | O=C1N(CN2C(=O)C3(OCCO3)c3ccccc32)c2ccccc2C12OCCO2 | 17.1%
57 | COc1ccc([N+](=O)[O-])c(OC)c1C(=O)NC(=O)Nc1nc(C)cc(C)n1 | 18%
58 | Nc1nc(NCCc2ccccc2)nc(NCc2ccccc2)c1[N+](=O)[O-] | 20.4%
59 | O=[N+]([O-])c1ccc(Sc2ncc3ccccn23)nc1 | -51.6%
60 | CC1CC(C)CN(CCCNC(=O)c2ccc3nc(N4CCOCC4)sc3c2)C1 (centres unmarked) | -19.5%
61 | Cc1nc2cc(NC(=O)NCc3ccco3)ccc2o1 | 9.7%
62 | CC(C)C1Nc2ccc(S(N)(=O)=O)cc2C2C=CCC21 (centres unmarked) | 5.89%
63 | Cc1onc(-c2ccccc2Cl)c1C(=O)OCc1nnc(-c2ccccc2)o1 | -16.7%

Row | Structure (SMILES) | hERG current change (%, negative = inhibition) at 10uM
64 | Nc1[nH]nc2c1NN(c1ccc(Cl)cc1Cl)N2 | 12.4%
65 | Cc1ccccc1CSc1nnnn1-c1ccc(C(N)=O)cc1 | 14.7%
66 | COc1ccc(S(=O)(=O)O/N=C2\CCSc3ccc(C)cc32)cc1 | 3.61%
67 | O=C(NN1CCOCC1)c1cn(-c2ccccc2)nc1-c1cccs1 | -1.47%
68 | NNC(=O)c1ccc(COc2ccc([N+](=O)[O-])cc2)o1 | -23.1%
69 | Cc1occc1C(=O)NNS(=O)(=O)c1ccc(Cl)cc1 | 7.64%
70 | O=[N+]([O-])c1cccc(/C=N/Nc2ncc(Br)cn2)c1 | 19.6%
71 | COc1ccccc1N1CCN(C(=O)c2c(-c3ccccc3Cl)noc2C)CC1 | -51.2%
72 | CCN1CCN(CCNC(=O)Cn2c(=O)c3cccn3c3ccc(F)cc32)CC1 | -2.61%
73 | Cc1ccc(S(=O)(=O)NCCNC(C)c2ccc(Br)cc2)cc1 (centres unmarked) | -42.5%
74 | Cc1ccc(-c2noc(-c3ccccc3C(=O)NCC3CCCO3)n2)cc1 (centres unmarked) | -18.6%
75 | CCc1nnc(NC(=O)CSc2nnc(-c3ccoc3C)n2-c2ccccc2)s1 | -3.54%
76 | N=c1c(-c2nc3ccccc3[nH]2)cc(C(=O)c2cccs2)nn1-c1ccccc1 | -50.2%
77 | CCCOc1ccc(N2C(=O)CC(N(CCc3ccc(OC)c(OC)c3)C(=O)c3ccccc3)C2=O)cc1 (centres unmarked) | -74.9%
78 | COc1ccc(OCC(=O)NNC(=O)c2nn(C)c(=O)c3ccccc23)cc1 | -21.1%
79 | CCN(CC)CC(O)Cn1c(-c2ccccc2Cl)nc2ccccc21 (centres unmarked) | -25.2%
80 | CN(C)CCCN(Cc1ccccc1)C(=S)Nc1cccc(C(F)(F)F)c1 | -52.6%
81 | O=S(=O)(c1ccc(F)cc1)N1CCN(C(=S)NCc2ccccc2)CC1 | 13.8%
82 | Nc1c(C(=O)CSc2nccn2-c2ccc(Cl)cc2)c(=O)[nH]c(=O)n1C1CC1 | 17.5%
83 | Nc1cc(=O)[nH]c(SCc2csc(-c3ccccc3)n2)n1 | -3.63%

Source: PMC4336329 (PLoS ONE, 2015)
